From PubChem BioAssay
In the library only some 27% were active in any assay of this set; here they are far more common.
CYP2C9 inhib: blockers of cytochrome P450 2C9 activity – biochemical, luminescence, ADME assay, primary screen. P11712. CYP2C9 Supersomes, luciferin-H conversion. AID 777, 2007. inhibition, % at 5 µM. 20% of 96,000 active;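 active = blocking of liver enzyme CYP2C9 beyond about 50% at 5 µM, limit read from the data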
Cav3 T inh: Cav3.2 calcium influx blockers – cell-based, Fluo-4 calcium fluorescence, FDSS, MLSMR library, primary screen; Voltage-dependent T-type calcium channel subunit alpha-1H (Homo sapiens), O95180; Cav3.2-expressing cells; hits give low values; B-score at 10 µM; 4% of 100,000 active;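 active = single-dose well whose peak fluorescence ratio is a statistical outlier from its plate by either plate-standardised score or position-corrected B-score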
CYP2C19 inh: blockers of cytochrome P450 2C19 activity – biochemical, luminescence, ADME assay, primary screen | P33261 | CYP2C19 Supersomes, luciferin-H EGE luminescence, 30 min | inhibition, % at 5 µM | 21% of 96,000 active | AID 778, 2007;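 active = CYP2C19 inhibition above a set limit at 5 µM in the primary screen, cut at about 50% in these data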;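 note: plate controls were negative control wells for no effect and 2.5 mM tranylcypromine positive control for full effect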
CYP2C19 activ: human CYP2C19 activators, primary screen, biochemical, luminescence; activation factor at 5 µM; recombinant CYP2C19, luciferin-H EGE luminescence; hits give high values; 0 = fully inhibited enzyme, 1 = untreated enzyme; 96,000 tested, under 10 active; AID 1025, 2008; Cytochrome P450 2C19 (Homo sapiens), P33261;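 active = activation factor of at least 2 at 5 µM in the primary screen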;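 note: 0 = wells with 2.5 mM tranylcypromine and 1 = vehicle-only wells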
CYP2C9 activ: human CYP2C9 activators, primary screen, biochemical, luminescence. activation factor at 5 µM. 1.4% of 96,000 active. recombinant CYP2C9, luciferin-H conversion; hits give high values; factor 1 = untreated enzyme, 0 = blocked. Cytochrome P450 2C9 (Homo sapiens), P11712. AID 1024, 2008;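 active = activation factor of 2 or more for CYP2C9 at a 5 µM dose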;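 note: 0 = sulfaphenazole-blocked wells and 1 = vehicle-only wells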
* = called active by the depositor.

What do the screens show for `Cc1[nH]c(=O)[nH]c(=O)c1S(=O)(=O)N(C)Cc1ccccc1`?
CYP2C9 inhib: 7; Cav3 T inh: -0.017; CYP2C19 inh: 0; CYP2C19 activ: 1; CYP2C9 activ: 0.9

How did COc1cccc(CNC(=O)CN(c2cc(C)cc(C)c2)S(=O)(=O)c2c(C)noc2C)c1 do in these assays?
CYP2C9 inhib: 58*; Cav3 T inh: -1.9; CYP2C19 inh: 55*; CYP2C19 activ: 0.5; CYP2C9 activ: 0.4

What do the screens show for `CCN(CC)S(=O)(=O)c1ccc(NC(=O)CN(c2cccc(C)c2)S(C)(=O)=O)cc1`?
Cav3 T inh: -4.4*

What do the screens show for `O=S(=O)(c1ccc(F)cc1)n1ccc(-c2cccc(OCc3ccc(Cl)cc3Cl)c2)n1`?
CYP2C9 inhib: 45; Cav3 T inh: -2.7; CYP2C19 inh: 19; CYP2C19 activ: 0.8; CYP2C9 activ: 0.6

Results for O=C(NCc1ccc2c(c1)OCO2)c1ccc(S(=O)(=O)N2CCCCC2)cc1 ?
CYP2C9 inhib: 8; Cav3 T inh: -1.4; CYP2C19 inh: 0; CYP2C19 activ: 1; CYP2C9 activ: 0.9

Results for N#C/C(=C\c1cc(Cl)ccc1O)C(=O)NC1CCCCC1 ?
CYP2C9 inhib: 61*; Cav3 T inh: -0.34; CYP2C19 inh: 18; CYP2C19 activ: 0.8; CYP2C9 activ: 0.4

Results for CN(c1ccc(C(=O)NCC2CCCO2)cc1)S(C)(=O)=O (stereo not given) ?
CYP2C9 inhib: -1; CYP2C19 inh: -1; CYP2C19 activ: 1; CYP2C9 activ: 1

How did COc1ccc(C(=O)NCC(c2ccc(F)cc2)N2CCOCC2)cc1S(=O)(=O)N1CCCC1 (stereo not given) do in these assays?
CYP2C9 inhib: 11; Cav3 T inh: 0.9; CYP2C19 inh: 92*; CYP2C19 activ: 0.1; CYP2C9 activ: 0.9

How did c1ccc(-c2ccccc2-c2nc(-c3ccncc3)no2)cc1 do in these assays?
CYP2C9 inhib: 74*; Cav3 T inh: -2.1; CYP2C19 inh: 91*; CYP2C19 activ: 0.1; CYP2C9 activ: 0.3

How did O=c1c(Cl)c(NCCCO)cnn1-c1nc2ccccc2[nH]1 do in these assays?
CYP2C9 inhib: 5; Cav3 T inh: 3.1*; CYP2C19 inh: 46; CYP2C19 activ: 0.5; CYP2C9 activ: 1

Results for O=C(CCCc1cccs1)Nc1nc2c(s1)CCCC2 ?
CYP2C9 inhib: 46; Cav3 T inh: -7.6*; CYP2C19 inh: 4; CYP2C19 activ: 1; CYP2C9 activ: 0.5

What do the screens show for `CC1CC(=O)N(CC(=O)NCc2ccco2)c2ccccc2S1` (stereo not given)?
CYP2C9 inhib: 2; Cav3 T inh: 0.096; CYP2C19 inh: 52*; CYP2C19 activ: 0.5; CYP2C9 activ: 1

How did CC(=O)N1c2ccccc2NC2=C(C(=O)CCC2)C1c1ccc(F)cc1 (stereo not given) do in these assays?
CYP2C9 inhib: -3; Cav3 T inh: 0.37; CYP2C19 inh: 8; CYP2C19 activ: 0.9; CYP2C9 activ: 1

How did O=C(Cn1c(-c2cncs2)nc2ccccc21)NCCc1ccccc1 do in these assays?
CYP2C9 inhib: 53*; Cav3 T inh: 0.42; CYP2C19 inh: 91*; CYP2C19 activ: 0.1; CYP2C9 activ: 0.5

Results for COn1c(SCc2cccc(Cl)c2)nc2ccccc2c1=O ?
CYP2C9 inhib: 25; Cav3 T inh: -0.71; CYP2C19 inh: 30; CYP2C19 activ: 0.7; CYP2C9 activ: 0.8

Results for Cc1nc(NC(=O)c2ccccc2)sc1-c1csc(NCc2ccco2)n1 ?
CYP2C9 inhib: 30; Cav3 T inh: -1.3; CYP2C19 inh: 89*; CYP2C19 activ: 0.1; CYP2C9 activ: 0.7

What do the screens show for `O=C1NC2(CCCc3ccccc32)C(=O)N1CCOc1ccc(Br)cc1` (stereo not given)?
CYP2C9 inhib: 16; Cav3 T inh: -1.3; CYP2C19 inh: 5; CYP2C19 activ: 1; CYP2C9 activ: 0.8

Results for C=CCn1c(NC(C)c2cc(Cl)ccc2O)nc2ccccc21 (stereo not given) ?
CYP2C9 inhib: 46; CYP2C19 inh: 68*; CYP2C19 activ: 0.3; CYP2C9 activ: 0.5

Results for Cc1nc(-c2ccc(Cl)cc2)sc1C1(C)CC(c2cccc(F)c2)=NO1 (stereo not given) ?
Cav3 T inh: -0.78

What do the screens show for `COc1ccc(-c2nc3n(n2)C(=O)CC(c2ccco2)S3)cc1` (stereo not given)?
Cav3 T inh: 0.13

What do the screens show for `CC(=O)N1CCc2cc(S(=O)(=O)NC(CC(C)C)C(=O)N3CCn4c3nc3ccccc34)ccc21` (stereo not given)?
CYP2C9 inhib: 57*; Cav3 T inh: 0.99; CYP2C19 inh: 51*; CYP2C19 activ: 0.5; CYP2C9 activ: 0.4

How did CS(=O)(=O)N(CC(=O)Nc1c(F)cccc1F)c1cccc([N+](=O)[O-])c1 do in these assays?
CYP2C9 inhib: 17; Cav3 T inh: 0.17; CYP2C19 inh: 21; CYP2C19 activ: 0.8; CYP2C9 activ: 0.8

What do the screens show for `Cc1ccc(CSc2nc3c(c(=O)[nH]2)CCC3)cc1`?
CYP2C9 inhib: 56*; Cav3 T inh: -0.46; CYP2C19 inh: 12; CYP2C19 activ: 0.9; CYP2C9 activ: 0.4

How did CCCCCC(=O)N/N=C(\C)c1ccc(Cl)cc1 do in these assays?
CYP2C9 inhib: 32; Cav3 T inh: -0.26; CYP2C19 inh: 48; CYP2C19 activ: 0.5; CYP2C9 activ: 0.7

What do the screens show for `Oc1ccc(/C=N/Nc2nccnc2Cl)c(O)c1`?
CYP2C9 inhib: 52*; Cav3 T inh: 1.7; CYP2C19 inh: 43; CYP2C19 activ: 0.6; CYP2C9 activ: 0.5

How did COC(=O)C(Cc1ccccc1)NC(=O)CSc1nc(N)cc(=O)[nH]1 (stereo not given) do in these assays?
CYP2C9 inhib: 8; Cav3 T inh: 1; CYP2C19 inh: 1; CYP2C19 activ: 1; CYP2C9 activ: 0.9

Results for Brc1ccc(/C=C/C=N/Nc2nc3ccccc3s2)cc1 ?
CYP2C9 inhib: -2; Cav3 T inh: 0.64; CYP2C19 inh: 5; CYP2C19 activ: 1; CYP2C9 activ: 1

How did Cc1occc1C(=O)NN=C1C2CC3CC(C2)CC1C3 do in these assays?
Cav3 T inh: -0.46

What do the screens show for `CCN(CC)c1ccc(C(=O)OCC(=O)NCC2CCCO2)cc1` (stereo not given)?
CYP2C9 inhib: 26; Cav3 T inh: 0.4; CYP2C19 inh: 41; CYP2C19 activ: 0.6; CYP2C9 activ: 0.7

Results for CC(=O)c1cccc(NC(=O)c2cc3nc(C)cc(C)n3n2)c1 ?
CYP2C9 inhib: -1; Cav3 T inh: 0.37; CYP2C19 inh: -3; CYP2C19 activ: 1; CYP2C9 activ: 1
